Assay [1] concerns the target human Peroxisome Proliferator-activated Receptor delta (PPARd), PPARD (gene 5467) (UniProt Q03181). The assay can be described thus: ATG_PPARd_TRANS: Attagene TRANS-FACTORIAL HepG2 Assay for human Peroxisome Proliferator-activated Receptor delta (PPARd) (AID 2283002). The procedure, abridged: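 Read-out: reporter mRNA induction, quantified by fluorescent RT-PCR products resolved by capillary electrophoresis. Human HepG2 liver cells carried transiently transfected Gal4-UAS reporter constructs with chimeric NR-Gal4 fusions. Cells were dosed for 24 h; DMSO served as baseline.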

Assay [2] has as its target Peroxisome proliferator-activated receptor gamma (Homo sapiens) (UniProt P37231). The assay can be described thus: ATG_PPARg_TRANS: Attagene TRANS-FACTORIAL HepG2 Assay for human Peroxisome Proliferator-activated Receptor-gamma (PPARg) (AID 2283007). The procedure, abridged:
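Chimeric NR-Gal4 transactivation is measured in transiently transfected HepG2 cells by reporter mRNA induction at 24 h. Detection uses RT-PCR with fluorescent labelling and capillary electrophoresis; DMSO defines baseline.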

Assay [3] deals with Nuclear receptor subfamily 1 group I member 2 (Homo sapiens) (UniProt O75469). In words: ATG_PXR_TRANS: Attagene TRANS-FACTORIAL HepG2 Assay for human Pregnane X Receptor (PXR) (AID 2283008). The procedure, abridged: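 Read-out is fluorescence of labelled reporter cDNA fragments separated by capillary electrophoresis after RT-PCR and HpaI digestion. Source: HepG2 cells carrying PXR-GAL4/UAS reporter constructs, treated 24 h; activity fitted upward relative to DMSO.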

For assay [4], the target named is human Retinoic Acid Receptor gamma (RARg), RARG (gene 5916) (UniProt P13631). In words: ATG_RARg_TRANS: Attagene TRANS-FACTORIAL HepG2 Assay for human Retinoic Acid Receptor gamma (RARg) (AID 2283009). The procedure, abridged:
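HepG2, RARg-GAL4 TRANS system, 24 h exposure; reporter mRNA by RT-PCR + CE fluorescence; increase over DMSO.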

The target in assay [5] is human Retinoic Acid Receptor beta (RARb), RARB (gene 5915) (UniProt P10826). In words: ATG_RARb_TRANS: Attagene TRANS-FACTORIAL HepG2 Assay for human Retinoic Acid Receptor beta (AID 2283004). The procedure, abridged: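 Readout is reporter mRNA induction: RNA reverse-transcribed, PCR-amplified, FAM-labelled, HpaI-cut and resolved by capillary electrophoresis. Transiently transfected HepG2 cells carrying exogenous NR–Gal4 chimeras were dosed for 24 h; activity fitted upward relative to DMSO.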

The target in assay [6] is Retinoic acid receptor alpha (Homo sapiens) (UniProt P10276). In words: ATG_RARa_TRANS: Attagene TRANS-FACTORIAL HepG2 Assay for human Retinoic Acid Receptor alpha (RARa) (AID 2283005). The procedure, abridged:
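HepG2 transiently transfected with multiplex GAL4-UAS reporter units including a human RARa–GAL4 chimera; 24 h compound exposure. Reporter mRNA quantified by RT-PCR, 6-FAM labeling and capillary electrophoresis; gain of signal versus DMSO.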

Outcome and AC50 data for 13 compounds are collected here from PubChem BioAssay (EPA / NIEHS).

Structures are written as SMILES. Inconclusive results are not listed. Calls of active or inactive are those of the source. Rule for the calls: active = hit-call score of the fitted dose curve at least 0.9, where 1 is the maximum; inconclusive = response in the unintended direction; inactive = score below 0.9.

Sequence of Retinoic acid receptor alpha (Homo sapiens) (P10276 whole entry, looked up, the tested form may be a part): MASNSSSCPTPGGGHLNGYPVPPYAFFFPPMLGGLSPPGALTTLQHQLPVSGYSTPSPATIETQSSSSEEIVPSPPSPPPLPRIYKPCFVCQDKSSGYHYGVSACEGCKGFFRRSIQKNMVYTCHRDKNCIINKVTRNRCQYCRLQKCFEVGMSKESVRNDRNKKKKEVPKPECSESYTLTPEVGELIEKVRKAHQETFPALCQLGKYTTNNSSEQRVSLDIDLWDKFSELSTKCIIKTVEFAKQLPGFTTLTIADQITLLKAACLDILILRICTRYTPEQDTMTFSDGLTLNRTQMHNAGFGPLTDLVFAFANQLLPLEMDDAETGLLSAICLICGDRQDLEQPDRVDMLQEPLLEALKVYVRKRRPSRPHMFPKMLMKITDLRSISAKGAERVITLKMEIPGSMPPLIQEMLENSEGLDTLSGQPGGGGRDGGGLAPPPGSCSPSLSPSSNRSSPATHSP
Sequence of human Retinoic Acid Receptor gamma (RARg), RARG (gene 5916) (P13631 whole entry, looked up, the tested form may be a part): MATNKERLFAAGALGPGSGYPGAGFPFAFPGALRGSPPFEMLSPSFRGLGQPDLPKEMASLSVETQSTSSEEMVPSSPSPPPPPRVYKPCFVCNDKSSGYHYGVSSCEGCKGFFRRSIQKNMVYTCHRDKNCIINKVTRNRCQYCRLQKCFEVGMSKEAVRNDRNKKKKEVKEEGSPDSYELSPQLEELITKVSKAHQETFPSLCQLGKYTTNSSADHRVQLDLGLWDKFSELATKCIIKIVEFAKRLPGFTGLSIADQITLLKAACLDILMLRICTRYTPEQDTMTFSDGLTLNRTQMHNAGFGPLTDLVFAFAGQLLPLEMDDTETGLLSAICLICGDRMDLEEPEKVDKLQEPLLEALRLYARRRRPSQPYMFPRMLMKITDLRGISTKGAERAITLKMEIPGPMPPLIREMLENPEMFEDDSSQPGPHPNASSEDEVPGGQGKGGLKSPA
Sequence of Nuclear receptor subfamily 1 group I member 2 (Homo sapiens) (O75469 whole entry, looked up, the tested form may be a part): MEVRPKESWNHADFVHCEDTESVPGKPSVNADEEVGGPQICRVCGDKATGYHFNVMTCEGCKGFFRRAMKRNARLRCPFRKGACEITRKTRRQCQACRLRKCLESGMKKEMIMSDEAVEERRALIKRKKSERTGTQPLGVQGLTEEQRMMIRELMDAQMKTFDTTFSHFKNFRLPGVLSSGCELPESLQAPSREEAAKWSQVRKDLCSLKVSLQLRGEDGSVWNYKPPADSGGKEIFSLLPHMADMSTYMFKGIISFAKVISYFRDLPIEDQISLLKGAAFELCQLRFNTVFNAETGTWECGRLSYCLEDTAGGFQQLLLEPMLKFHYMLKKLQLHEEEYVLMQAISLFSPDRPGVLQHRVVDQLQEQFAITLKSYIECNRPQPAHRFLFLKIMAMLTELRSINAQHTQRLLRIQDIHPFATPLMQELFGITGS
Sequence of Peroxisome proliferator-activated receptor gamma (Homo sapiens) (P37231 whole entry, looked up, the tested form may be a part): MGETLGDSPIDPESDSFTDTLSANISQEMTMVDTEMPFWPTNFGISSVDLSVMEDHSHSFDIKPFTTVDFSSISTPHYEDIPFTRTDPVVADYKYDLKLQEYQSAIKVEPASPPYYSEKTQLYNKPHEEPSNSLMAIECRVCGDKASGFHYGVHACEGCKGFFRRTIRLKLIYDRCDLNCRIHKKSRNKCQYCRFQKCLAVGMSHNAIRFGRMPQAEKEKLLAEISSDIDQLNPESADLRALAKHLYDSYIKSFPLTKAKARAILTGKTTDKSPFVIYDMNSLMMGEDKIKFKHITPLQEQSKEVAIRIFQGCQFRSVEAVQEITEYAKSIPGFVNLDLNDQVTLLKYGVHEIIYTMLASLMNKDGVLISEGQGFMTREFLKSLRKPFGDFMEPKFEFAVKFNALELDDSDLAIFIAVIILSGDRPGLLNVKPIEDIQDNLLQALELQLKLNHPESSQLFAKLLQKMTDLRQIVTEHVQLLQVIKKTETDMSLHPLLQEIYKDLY
Sequence of human Peroxisome Proliferator-activated Receptor delta (PPARd), PPARD (gene 5467) (Q03181 whole entry, looked up, the tested form may be a part): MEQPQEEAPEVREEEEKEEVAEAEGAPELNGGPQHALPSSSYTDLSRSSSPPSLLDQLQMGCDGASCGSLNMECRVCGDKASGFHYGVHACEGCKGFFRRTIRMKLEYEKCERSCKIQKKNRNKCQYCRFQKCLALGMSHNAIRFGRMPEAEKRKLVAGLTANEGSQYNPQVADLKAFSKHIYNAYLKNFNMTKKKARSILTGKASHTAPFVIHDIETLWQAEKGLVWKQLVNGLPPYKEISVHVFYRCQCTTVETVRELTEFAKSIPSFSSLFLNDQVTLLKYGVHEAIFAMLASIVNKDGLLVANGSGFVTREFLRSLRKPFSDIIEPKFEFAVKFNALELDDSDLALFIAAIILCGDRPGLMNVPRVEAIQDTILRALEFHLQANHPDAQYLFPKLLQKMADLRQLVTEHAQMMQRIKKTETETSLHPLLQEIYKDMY
Sequence of human Retinoic Acid Receptor beta (RARb), RARB (gene 5915) (P10826 whole entry, looked up, the tested form may be a part): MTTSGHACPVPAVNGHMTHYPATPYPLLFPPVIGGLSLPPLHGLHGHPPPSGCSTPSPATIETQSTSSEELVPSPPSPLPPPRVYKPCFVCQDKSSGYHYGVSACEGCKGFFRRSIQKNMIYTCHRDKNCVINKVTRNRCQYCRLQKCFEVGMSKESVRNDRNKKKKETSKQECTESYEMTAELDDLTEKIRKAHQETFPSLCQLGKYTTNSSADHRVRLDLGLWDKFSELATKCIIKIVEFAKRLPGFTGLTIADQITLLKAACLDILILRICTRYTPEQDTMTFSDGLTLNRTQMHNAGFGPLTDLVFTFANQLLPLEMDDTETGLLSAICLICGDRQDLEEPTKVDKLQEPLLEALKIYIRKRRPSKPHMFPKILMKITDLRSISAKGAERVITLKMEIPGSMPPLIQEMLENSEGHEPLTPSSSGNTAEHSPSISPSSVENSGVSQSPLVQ

In the case of `N#Cc1ccc(C(c2ccc(C#N)cc2)n2cncn2)cc1`, the call in assay [1], in assay [2], in assay [3] and in assay [4] was inactive.

For `CC1=CCC(C(C)C)C=C1` (stereo not drawn), the outcome in assay [2] was inactive.

For the compound `Cc1noc(NS(=O)(=O)c2ccc(N)cc2)c1C`, the outcome in assay [5] and in assay [6] was inactive.

For `CC(C)(C)C1CCC(=O)CC1`, the compound was classed as inactive in assay [1], in assay [3] and in assay [4].

`CCN1CCCC1=O`: in assay [2], the call was inactive.

Consider `CCCCCCO`, for which, in assay [2], the result was inactive.

As to `Cc1cc(=O)[nH]c(=O)[nH]1`, the compound was called inactive in assay [1] and in assay [3].

For `Cn1ccnc1`, the result in assay [6] was inactive.

In general, AC50 refers to the midpoint of the concentration-response curve, whichever way the signal moves. `CC(=O)/C=C/C1C(C)=CCCC1(C)C` (stereo not drawn): the values for the half-maximal activity concentration (AC50) in assay [2] and in assay [3] were 42.1 µM (active) and 2.79 µM (active), respectively.

On to `CCCCNC(=S)NCCCC`, for which the outcome in assay [5], in assay [2], in assay [3] and in assay [4] was inactive.

In the case of `CCOc1ccc(NC(N)=O)cc1`, the call in assay [6], in assay [2] and in assay [4] was inactive.

As for `CCCCNS(=O)(=O)c1ccccc1`, the result in assay [2] and in assay [3] was inactive.

`CC1(C)[C@@H]2CC[C@@]1(C)C(=O)C2`: the compound was classed as inactive in assay [6] and in assay [4].
